Calls of active or inactive are those of the source. Calls come from the whole dose curve; as a rule, active = well fitted curve in the direction sought with a large enough effect in the repeat runs; inconclusive = weak or mixed curves; inactive = flat fitted curve, though single readings scatter.

The nature of this test: qHTS assay to test for compound auto fluorescence at 535 nm (green) in HepG2 cell free culture (AID 720686). Conditions: Cell-free medium, green autofluorescence 485/535 nm; series mostly up to 91.3 µM. An excerpt:
U.S. Tox21 Program National Center for Advancing Translational Sciences [NCATS] NIH Chemical Genomics Center [NCGC] U.S. Environmental Protection Agency [EPA] National Institutes of Environmental Health Sciences [NIEHS] National Toxicology Program [NTP] U.S. Food and Drug Administration [FDA] Tox21 Assay Overview: Compound auto fluorescence often interferes with screening of the compound library against various biological targets and signaling pathways. Some of these compounds may have fluorophoric properties. Such properties may interfere with the assay outputs resulting in false positives and/or negatives. To decrease such complications and ensure the compound activities are relevant in terms of biological response, the Tox21 10K compound library was screened for auto fluorescence. From the fluorophores used as reporter signals in our screening assays, the auto fluorescence equivalencies of compounds against three fluorophores have been evaluated: Triamterene, Fluorescein and Rose Bengal sodium for blue, green and red fluorescence, respectively. The fluorescence intensities were measured using Excitation/Emission wavelengths at 405/460nm, 485/535nm and 540/590nm for blue, green and red labels, respectively. This assay includes the green fluorescence data.
Tox21 Assay Protocol Summary: 5 uL of culture medium (MEM containing 10% FBS) per well was dispensed into black wall/clear bottom 1536-well plates using a Multidrop Combi Dispenser (ThermoFisher Scientific, Waltham, MA). After 23 nL compound or DMSO vehicle was transferred into assay plate by a pintool work station (Kalypsys, San Diego, CA), fluorescence intensities in the assay plates were measured by an Envision (PerkinElmer, Shelton, CT) plate reader using three labels for measuring blue, green and red fluorescence at […] 460, 535 and 590nm respectively.
In general terms: qHTS replaces the single test concentration by a dilution series.
As to `O=c1ccc2ccccc2o1`, the call was inactive.

`NC(=O)c1cnccn1`: the molecule was classed as inactive.

In the case of `O=C(O)c1cccc([N+](=O)[O-])c1`, the call was inactive.

For the molecule `CCCCC1C(=O)N(c2ccccc2)N(c2ccccc2)C1=O`, the molecule was classed as inactive.

On to `O=C(c1ccccc1)C(O)c1ccccc1` (stereo not given), for which the call was inactive.

In the case of `O=c1cc[nH]c(=S)[nH]1`, the call was inactive.

For `CC(=O)Nc1nnc(S(N)(=O)=O)s1`, the molecule was called inactive.

`Nc1ccc(O)c(C(=O)O)c1`: the outcome was inactive.

Turning to `OCCc1ccccc1`, the molecule was classed as inactive.

Consider `CC(O)C(=O)O` (stereo not given), for which the molecule was called inactive.

With `O=C(O)c1cccnc1`, the molecule was classed as inactive.

Regarding `CCCC(O)C(CC)CO` (stereo not given), the outcome was inactive.

Turning to `COc1ccc2[nH]cc(CCNC(C)=O)c2c1`, the result was inactive.

For `O=C1NC(=O)c2ccccc21`, the result was inactive.

For `CCCNC(=O)NS(=O)(=O)c1ccc(Cl)cc1`, the outcome was inactive.

`CC(O)CN(CCN(CC(C)O)CC(C)O)CC(C)O` (stereo not given): the molecule was called inactive.

As for `CC1(C)[C@@H]2CC[C@@]1(C)C(=O)C2`, the outcome was inactive.

Regarding `O=C1CN(/N=C/c2ccc([N+](=O)[O-])o2)C(=O)N1`, the molecule was called inactive.

Take `CC(C)(Oc1ccc(C2CC2(Cl)Cl)cc1)C(=O)O` (stereo not given): the result was inactive.

`N=C(N)c1ccc(OCCCCCOc2ccc(C(=N)N)cc2)cc1`: the molecule was called inactive.

Turning to `NC(=O)c1ccccc1O`, the call was inactive.

For `c1ccc2[nH]ccc2c1`, the call was inactive.

As for `Oc1ccc(/C=C/c2cc(O)cc(O)c2)cc1`, the outcome was inactive.

For the molecule `O=C(O)CS`, the molecule was classed as inactive.

For the molecule `O=C(C1CCCCC1)N1CC(=O)N2CCc3ccccc3C2C1` (stereo not given), the molecule was called inactive.

With `CC(C)[C@@H]1CC[C@@H](C)C[C@H]1O`, the call was inactive.

Turning to `NC(N)=NC(=O)c1nc(Cl)c(N)nc1N`, the molecule was classed as inactive.

As to `Nc1ccc(S(=O)(=O)Nc2nccs2)cc1`, the molecule was classed as inactive.

Take `Nc1ccc(C(=O)O)cc1`: the molecule was called inactive.

`O=C(O)CCCCC(=O)O`: the molecule was called inactive.

Turning to `Cc1cn([C@H]2C[C@H](N=[N+]=[N-])[C@@H](CO)O2)c(=O)[nH]c1=O`, the molecule was classed as inactive.

Regarding `O=S(=O)(O)NC1CCCCC1`, the outcome was inactive.

In the case of `Cc1ccc(C)c(OCCCC(C)(C)C(=O)O)c1`, the molecule was classed as inactive.

Consider `O=S(=O)(O)c1ccc2cc(O)ccc2c1`, for which the molecule was classed as inactive.

For the molecule `Cn1cc[nH]c1=S`, the molecule was called inactive.

With `Nc1ccc(S(=O)(=O)c2ccc(N)cc2)cc1`, the molecule was classed as inactive.

On to `Cc1cc(=O)n(-c2ccccc2)n1C`, for which the outcome was inactive.

Consider `NC(N)=O`, for which the molecule was called inactive.

Turning to `O=C(O)CCC(=O)O`, the result was inactive.

Consider `O=C(O)c1cc(N=Nc2ccc(S(=O)(=O)Nc3ccccn3)cc2)ccc1O`, for which the molecule was classed as inactive.

Values taken from PubChem BioAssay (Tox21).
